KLF5 inhibitor: kruppel-like factor 5 inhibition | 290,000 tested, 0.23% active | DLD-1 KLF5 promoter-luciferase reporter, luminescence | inhibition, % at 5 µM;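 active = inhibition above a per-plate limit of that plate's mean compound inhibition plus 3 SD, cut at about 60% in these data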;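 note: 0% = DMSO wells and 100% = LY294002 at 200 µM; higher means less KLF5 promoter-driven luciferase light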
GPR7 antagonist: human neuropeptides B/W receptor 1 antagonism; inhibition, % at 4.4 µM; 290,000 tested, 1.1% active; GPR7-expressing cells, fluorescence antagonist assay; AID 1861; in the data active = inhibition above about 16%, passing the limit was not always enough;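 note: cells stimulated with the agonist NPW; 0% = agonist with vehicle and 100% = vehicle without agonist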
Target sequence (P48145 whole entry, looked up): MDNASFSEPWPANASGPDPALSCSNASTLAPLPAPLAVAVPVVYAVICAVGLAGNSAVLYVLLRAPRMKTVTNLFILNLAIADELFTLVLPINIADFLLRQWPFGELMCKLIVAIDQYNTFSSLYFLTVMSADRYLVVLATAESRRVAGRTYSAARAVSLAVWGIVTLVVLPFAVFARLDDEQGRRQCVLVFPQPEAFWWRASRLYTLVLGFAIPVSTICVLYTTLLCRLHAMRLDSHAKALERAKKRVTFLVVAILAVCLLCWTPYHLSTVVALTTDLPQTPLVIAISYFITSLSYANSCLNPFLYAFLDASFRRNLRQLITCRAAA
Ba/F3 V617F tox: reduce viability of Ba/F3 cells dependent on JAK2V617F; Ba/F3 EpoR-JAK2V617F viability, ATP luminescence; inhibition, % at 5.6 µM; 220,000 tested, 1.1% active; AID 1446;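 active = inhibition above the campaign mean plus 3 SD over all tested compounds, cut at about 24% in these data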;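 note: cytokine-independent growth of Ba/F3 cells driven by EpoR plus mutant JAK2; 0% = DMSO-treated cells and 100% = JAK inhibitor I control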
BaF3 tox: parental Ba/F3 viability inhibition as JAK2V617F counter-screen; CellTiter-Glo ATP luminescence; inhibition, % at 5.6 µM; 220,000 tested, 1.1% active; AID 1486;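 active = inhibition above a per-campaign cutoff, the mean inhibition of all tested compounds plus 3 SD, cut at about 27% in these data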;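 note: 0% = DMSO wells and 100% = JAK Inhibitor I control wells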
FID counter: displaces DNA intercalator in HCV helicase counter-screen | DNA fluorescent intercalator displacement, fluorescence | inhibition, % at 7.9 µM | 290,000 tested, 0.17% active | AID 1845; in the data active = inhibition above about 37%;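 note: 0% = vehicle and 100% = reference compound; higher means more ethidium bromide displaced from hairpin DNA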
IEC-6 cytotox: kills IEC-6 intestinal cells in KLF5 counter-screen | AID 1825 | inhibition, % at 5 µM | IEC-6 cytotoxicity, luminescence viability | 290,000 tested, 0.78% active; in the data active = inhibition above about 22%;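 note: 0% = plate median of test compound wells and 100% = cytotoxic reference compound wells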
An asterisk follows results filed as active. In the library only some 2.6% were active in any assay of this set; here they are far more common.

CCC(C)[C@H](NC(=O)N1CC(=O)Nc2ccccc21)C(=O)Nc1nccs1 (some centres not stated) was read as KLF5 inhibitor -2, GPR7 antagonist -3, FID counter -27 and IEC-6 cytotox -3.
CCCN(CCC)CCCNC(=S)Nc1ccc2nc(N3CCCC3)cc(C)c2c1 was read as KLF5 inhibitor -26, GPR7 antagonist -6, Ba/F3 V617F tox -1, BaF3 tox 1, FID counter 43* and IEC-6 cytotox 6.
Screening COc1ccc(S(=O)(=O)n2ccc(-c3ccc(OCCN(C)c4ccccn4)cc3)n2)cc1 returned KLF5 inhibitor -43, GPR7 antagonist 21*, Ba/F3 V617F tox -3, BaF3 tox 4, FID counter -7 and IEC-6 cytotox -5.
Cc1cc(C)cc(NC(=O)/C=C/c2ccc([N+](=O)[O-])s2)c1 was read as KLF5 inhibitor 2, GPR7 antagonist 12, Ba/F3 V617F tox 1, BaF3 tox 50*, FID counter -3 and IEC-6 cytotox 4.
Screening Cc1ccc(COn2c(-c3ccc(Cl)cc3Cl)nc3ncccc32)cc1 returned KLF5 inhibitor -5, GPR7 antagonist -5, Ba/F3 V617F tox -3, BaF3 tox 2, FID counter -32 and IEC-6 cytotox -1.
For Cc1cccn2c(=O)c3cc(C(=O)NCCN4CCOCC4)c(=N)n(CCCN4CCOCC4)c3nc12 the results were KLF5 inhibitor -10, GPR7 antagonist -21, FID counter 79* and IEC-6 cytotox 6.
COc1ccccc1-[n+]1c(C)cc(/C=C2\Sc3ccccc3N2C)cc1C was read as KLF5 inhibitor 8, GPR7 antagonist 5, Ba/F3 V617F tox 99*, BaF3 tox 96*, FID counter -1 and IEC-6 cytotox 1.
For CCCC(=O)NC(C)c1nc2ccccc2n1CC (configuration not stated) the results were KLF5 inhibitor -27, GPR7 antagonist -16, Ba/F3 V617F tox 3, BaF3 tox 9, FID counter -4 and IEC-6 cytotox 1.
Screening COc1cc(OC)c(C2N(C)c3ccccc3N2C)cc1OC returned KLF5 inhibitor 24, GPR7 antagonist 7, Ba/F3 V617F tox 53*, BaF3 tox 59*, FID counter -1 and IEC-6 cytotox -2.
Screening CCCn1c2ccccc2c2nnc(SCCN3CCOCC3)nc21 returned KLF5 inhibitor -13, GPR7 antagonist -17, FID counter -18 and IEC-6 cytotox -5.
Screening O=C1NCCCC1C(=O)NCCNC(=O)C(F)(F)F (configuration not stated) returned KLF5 inhibitor 8, GPR7 antagonist -10, Ba/F3 V617F tox 0, BaF3 tox 3, FID counter -3 and IEC-6 cytotox 0.
Screening O=C(CN1C(=O)CCC1=O)c1ccc(-c2ccccc2)cc1 returned KLF5 inhibitor -52, GPR7 antagonist -4, Ba/F3 V617F tox -2, BaF3 tox 3, FID counter -11 and IEC-6 cytotox -6.
Screening CC1=Nc2cc(C(=O)NCCCOC(C)C)ccc2Sc2ccccc21 returned KLF5 inhibitor -30, GPR7 antagonist -5, Ba/F3 V617F tox 1, BaF3 tox 4, FID counter -38 and IEC-6 cytotox 8.
`CCCCCC(=O)NC(NC(=S)NC1CCS(=O)(=O)C1)C(Cl)(Cl)Cl` (configuration not stated) gave KLF5 inhibitor -18, GPR7 antagonist 1, Ba/F3 V617F tox 0, BaF3 tox 5, FID counter -5 and IEC-6 cytotox -1.
`NNC(=O)c1sccc1OCc1ccc(Cl)cc1Cl` gave KLF5 inhibitor -29, GPR7 antagonist 20*, Ba/F3 V617F tox 2, BaF3 tox -2, FID counter -31 and IEC-6 cytotox -5.
`COC(=O)C1C(=O)C2=C(CC1C)NC(=O)CC2c1ccc(O)c(OC)c1` (configuration not stated) gave KLF5 inhibitor -10, GPR7 antagonist -2, Ba/F3 V617F tox 0, BaF3 tox 3, FID counter 1 and IEC-6 cytotox 0.
CCN1CCN(C(=O)C2CCN(c3nnc(C)c4c(C)n(-c5ccc(C)cc5)nc34)CC2)CC1 was read as KLF5 inhibitor -13, GPR7 antagonist -10, FID counter 43* and IEC-6 cytotox 7.
For CCn1c(CNc2ccc(F)cc2)nnc1SCCN1CCCCC1 the results were KLF5 inhibitor -17, GPR7 antagonist 11, Ba/F3 V617F tox -3, BaF3 tox 93*, FID counter 6 and IEC-6 cytotox -2.
For CC(Sc1ccsc1[N+](=O)[O-])C(=O)N1CCN(c2ccccn2)CC1 (configuration not stated) the results were KLF5 inhibitor -34, GPR7 antagonist 1, Ba/F3 V617F tox -6, BaF3 tox 2, FID counter -5 and IEC-6 cytotox -3.
For COCCN(CCOC)S(=O)(=O)c1ccc(C(=O)Nc2nc(-c3ccccc3)c(C(=O)c3ccccc3)s2)cc1 the results were KLF5 inhibitor -6, GPR7 antagonist -6, Ba/F3 V617F tox -5, BaF3 tox 1, FID counter -1 and IEC-6 cytotox -5.
`C#CC[N+](C)(C)C(C#Cc1ccccc1)CC=C` (configuration not stated) gave KLF5 inhibitor 10, GPR7 antagonist 9, Ba/F3 V617F tox 26*, BaF3 tox 48*, FID counter 3 and IEC-6 cytotox 1.
For Cc1ccc(-n2[nH]c(C)c(C=Nc3ccc4[nH]c(=O)[nH]c4c3)c2=O)cc1 the results were KLF5 inhibitor 23, GPR7 antagonist 5, Ba/F3 V617F tox 3, BaF3 tox 9, FID counter -7 and IEC-6 cytotox 5.
CCn1c(=N)n(CC(=O)c2ccc(Br)s2)c2ccccc21 was read as KLF5 inhibitor 3, GPR7 antagonist 20*, Ba/F3 V617F tox 1, BaF3 tox -3, FID counter 9 and IEC-6 cytotox 6.
For C#CCSc1nnc(-c2c[nH]c3ccccc23)n1C the results were KLF5 inhibitor -25, GPR7 antagonist 7, Ba/F3 V617F tox 30*, BaF3 tox 48*, FID counter 2 and IEC-6 cytotox -1.
`N#Cc1c2n(c(=S)n(-c3ccc(OC(F)F)cc3)c1=O)CCCCC2` gave KLF5 inhibitor -17, GPR7 antagonist 17*, Ba/F3 V617F tox 4, BaF3 tox 8, FID counter -12 and IEC-6 cytotox 6.
`O=C(C1=NN(c2ccccc2)C2C(=O)N(c3ccccc3Cl)C(=O)C12)c1ccccc1` (configuration not stated) gave KLF5 inhibitor -23, GPR7 antagonist 0, Ba/F3 V617F tox 0, BaF3 tox 5, FID counter -30 and IEC-6 cytotox -3.
Screening O=C(c1ccco1)N(Cc1cccc([N+](=O)[O-])c1)c1ccc(Br)cc1 returned KLF5 inhibitor -27, GPR7 antagonist 2, Ba/F3 V617F tox 2, BaF3 tox 4, FID counter -6 and IEC-6 cytotox 2.
CCC[n+]1c2ccccc2cc2ccccc21 was read as KLF5 inhibitor 3, GPR7 antagonist 19, FID counter 38* and IEC-6 cytotox 4.
COc1cc(CNCCc2c[nH]c3ccccc23)ccc1OCc1ccc(F)cc1 was read as KLF5 inhibitor -27, GPR7 antagonist 21*, Ba/F3 V617F tox 2, BaF3 tox 8, FID counter 18 and IEC-6 cytotox 2.
`COc1cccc(C(=O)Nc2nnc(S(=O)(=O)Nc3cccc(C)c3)s2)c1` gave KLF5 inhibitor 4, GPR7 antagonist 0, FID counter -13 and IEC-6 cytotox 1.

Compound activity from PubChem.
